Among all 310,000 compounds or so, about 14,000 (4.5%) showed an effect of 50% or more. Effects have a minus sign here. The entries come from a sample that favours strong results as a whole.
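Further: peak tail current of the secondary pulse compared with the same well before compound.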

In this assay the target is human ether-à-go-go-related gene (hERG) potassium channel (human, UniProt Q12809). Put plainly: primary screen, population patch clamp on CHO cells stably expressing hERG; higher = less effect of the substance.
Sequence of human ether-à-go-go-related gene (hERG) potassium channel (Q12809 whole entry, looked up): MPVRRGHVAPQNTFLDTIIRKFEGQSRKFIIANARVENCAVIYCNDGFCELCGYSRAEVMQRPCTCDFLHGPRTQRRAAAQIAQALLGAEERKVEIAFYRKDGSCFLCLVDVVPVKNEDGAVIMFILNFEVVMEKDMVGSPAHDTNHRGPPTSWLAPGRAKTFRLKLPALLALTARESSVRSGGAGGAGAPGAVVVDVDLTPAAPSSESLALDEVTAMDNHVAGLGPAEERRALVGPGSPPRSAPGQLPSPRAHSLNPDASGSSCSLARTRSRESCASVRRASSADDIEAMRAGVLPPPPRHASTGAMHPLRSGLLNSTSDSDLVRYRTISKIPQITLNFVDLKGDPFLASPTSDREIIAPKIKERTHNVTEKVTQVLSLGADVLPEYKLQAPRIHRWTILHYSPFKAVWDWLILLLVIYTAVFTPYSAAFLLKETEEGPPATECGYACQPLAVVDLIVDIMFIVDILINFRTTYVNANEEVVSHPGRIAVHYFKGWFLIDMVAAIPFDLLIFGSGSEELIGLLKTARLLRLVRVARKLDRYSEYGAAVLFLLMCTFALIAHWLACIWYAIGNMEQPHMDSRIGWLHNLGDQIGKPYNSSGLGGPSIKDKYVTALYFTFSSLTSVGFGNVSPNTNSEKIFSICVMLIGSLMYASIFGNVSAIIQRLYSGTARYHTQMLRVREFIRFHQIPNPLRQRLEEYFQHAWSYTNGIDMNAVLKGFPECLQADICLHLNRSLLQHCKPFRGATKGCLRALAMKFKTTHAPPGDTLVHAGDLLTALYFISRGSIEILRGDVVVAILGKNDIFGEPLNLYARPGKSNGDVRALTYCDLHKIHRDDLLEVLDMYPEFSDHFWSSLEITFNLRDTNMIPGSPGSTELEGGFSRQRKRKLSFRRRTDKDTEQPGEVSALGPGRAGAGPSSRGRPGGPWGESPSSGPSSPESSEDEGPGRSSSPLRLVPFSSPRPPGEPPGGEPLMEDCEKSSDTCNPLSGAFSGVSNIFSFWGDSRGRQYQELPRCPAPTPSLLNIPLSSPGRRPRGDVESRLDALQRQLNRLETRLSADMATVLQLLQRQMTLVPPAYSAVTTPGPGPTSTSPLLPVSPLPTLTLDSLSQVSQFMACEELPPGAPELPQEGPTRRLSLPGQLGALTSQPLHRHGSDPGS
Regarding `COc1cc(C#N)ccc1OCC(=O)Nc1cccc(S(=O)(=O)N2CCCC2)c1`, the “hERG current change (%, negative = inhibition) at 10uM” value turned out to be -44.4%.

Take `COc1cc(OC)c(C(=O)NNC(=S)NC2CCCCC2)cc1OC`: the “hERG current change (%, negative = inhibition) at 10uM” value is recorded as 16.6%.

`CN1CCN(C(=O)C2CCN(S(=O)(=O)c3ccc(F)cc3)CC2)CC1`: the “hERG current change (%, negative = inhibition) at 10uM” value is reported as 5.18%.

As for `CCc1cc2c(N3CCN(c4nnc(CC)s4)CC3)ncnc2s1.Cl`, the “hERG current change (%, negative = inhibition) at 10uM” value is on record as -67.6%.

As for `CCOc1ccc(NC(=O)c2nc(SCC)ncc2Cl)cc1`, the “hERG current change (%, negative = inhibition) at 10uM” value was 15%.

As for `Cc1occc1C(=O)NNC(=O)c1ccccc1F`, the “hERG current change (%, negative = inhibition) at 10uM” value is 13%.

Regarding `CCc1oc(C(=O)OC)cc1CSC(=N)N.Cl`, the “hERG current change (%, negative = inhibition) at 10uM” value is 12%.

`CCOc1ccc(C(O)(CCC(C)C)C(CN2CCOCC2)c2ccccc2)cc1.Cl` (centres unmarked): the “hERG current change (%, negative = inhibition) at 10uM” value is listed as 13.3%.

Regarding `CSCCC(NC(=O)c1ccccc1Cl)C(=O)NNC(=O)c1csc(N2CCOCC2)n1` (centres unmarked), the “hERG current change (%, negative = inhibition) at 10uM” value is -29.9%.

In the case of `C=CCNC(=O)CN(Cc1ccccc1)S(=O)(=O)c1ccccc1`, the “hERG current change (%, negative = inhibition) at 10uM” value is listed as -4.02%.

With `O=C(c1ccc(OC2CCN(C/C=C/c3ccccc3)CC2)cc1)N1CCCCC1`, the “hERG current change (%, negative = inhibition) at 10uM” value is recorded as -53.1%.

In the case of `O=C(NCCc1ccc(Cl)cc1)C1CCN(S(=O)(=O)N2CCCCC2)CC1`, the “hERG current change (%, negative = inhibition) at 10uM” value is given as -5.98%.

Take `COc1ccc(-c2[nH]nc3c2C(c2ccccc2OC(=O)N2CCOCC2)C(C#N)=C(N)O3)cc1` (centres unmarked): the “hERG current change (%, negative = inhibition) at 10uM” value stood at 4.69%.

As to `Cc1oc(-c2ccccc2)nc1C(=O)O`, the “hERG current change (%, negative = inhibition) at 10uM” value is listed as 17%.

Turning to `Cc1nc(C)c(-c2ccc(SCc3ccc(Cl)cc3)nn2)s1`, the “hERG current change (%, negative = inhibition) at 10uM” value was -14.7%.

For the compound `Cc1c(NC(=O)CN2CCN(c3ccc(O)cc3)CC2)c(=O)n(-c2ccccc2)n1C`, the “hERG current change (%, negative = inhibition) at 10uM” value was 21%.

For `Cc1ccc(CN2CCN(Cc3cccc4c3OCO4)CC2CCO)cc1` (centres unmarked), the “hERG current change (%, negative = inhibition) at 10uM” value was -51.2%.

On to `CC(=O)c1ccc(OCc2cc(C(=O)NC3CCCCC3)no2)cc1`, for which the “hERG current change (%, negative = inhibition) at 10uM” value was 5.17%.

Take `Cc1nc(SCC(=O)NC2CCCC2)c2c(C)c(C)sc2n1`: the “hERG current change (%, negative = inhibition) at 10uM” value is -4.48%.

`O=C(NCc1cccc(Cl)c1)C1CCCN(c2ncnc3c2nc2n3CCCCC2)C1` (centres unmarked): the “hERG current change (%, negative = inhibition) at 10uM” value is -73.5%.

Take `O=C(Nc1ccccc1OC(F)F)c1cccc(S(=O)(=O)N2CCCC2)c1`: the “hERG current change (%, negative = inhibition) at 10uM” value is -23.6%.

Turning to `CC1=CC(c2ccc(Cl)cc2)n2nc(NS(=O)(=O)c3ccc(C)cc3)nc2N1` (centres unmarked), the “hERG current change (%, negative = inhibition) at 10uM” value is on record as -19.7%.

`O=C(Cn1c(=O)c2cccn2c2cccnc21)NCCCN1CCN(c2ccc(F)cc2)CC1`: the “hERG current change (%, negative = inhibition) at 10uM” value was -76.4%.

Turning to `O=C(O)COCC(=O)NC1CCN(Cc2ccccc2)CC1`, the “hERG current change (%, negative = inhibition) at 10uM” value was 12.5%.

As to `CCSc1nnc(NC(=O)C2CCCCC2C(=O)OCC(F)(F)C(F)F)s1` (centres unmarked), the “hERG current change (%, negative = inhibition) at 10uM” value is 17.9%.

On to `COc1cc2[nH]c(=O)n(CCCCCC(=O)N3CC=C(c4ccccc4)CC3)c(=O)c2cc1OC`, for which the “hERG current change (%, negative = inhibition) at 10uM” value is -20%.

On to `Cn1ncc(Oc2ccc([N+](=O)[O-])cc2)c(Cl)c1=O`, for which the “hERG current change (%, negative = inhibition) at 10uM” value was -71.2%.

`CCCC(=O)Nc1ccccc1N1CCN(C(=O)c2ccccc2)CC1`: the “hERG current change (%, negative = inhibition) at 10uM” value is recorded as -46%.

Turning to `Cc1ccccc1C(=O)NC(=S)NCC1CCCO1` (centres unmarked), the “hERG current change (%, negative = inhibition) at 10uM” value was 12%.

For the compound `O=C(NN(CC(O)COc1ccccc1)CC(O)COc1ccccc1)c1ccccc1` (centres unmarked), the “hERG current change (%, negative = inhibition) at 10uM” value was -66.1%.

For `COc1ccc(C)cc1NC(=O)NC1CCN(Cc2ccccc2)CC1`, the “hERG current change (%, negative = inhibition) at 10uM” value worked out at -31.4%.

With `Cc1ccccc1OCCN1CCCC1`, the “hERG current change (%, negative = inhibition) at 10uM” value was 7.01%.

Consider `COc1ccc(CCNC(=O)CSc2nnc3c(n2)[nH]c2ccc(F)cc23)cc1OC`, for which the “hERG current change (%, negative = inhibition) at 10uM” value amounted to 12.8%.

Regarding `O=C1CC(c2ccccc2)Cc2nc(N3CCc4ccccc4C3)ncc21` (centres unmarked), the “hERG current change (%, negative = inhibition) at 10uM” value is given as -2.75%.

`O=C(c1ccc2c(c1)OCCO2)N1CCN(c2ccc([N+](=O)[O-])cc2)CC1`: the “hERG current change (%, negative = inhibition) at 10uM” value is listed as -47.1%.

Take `Nc1ccc(-c2cc(N)n(-c3ccccc3)n2)cc1`: the “hERG current change (%, negative = inhibition) at 10uM” value is on record as 0.669%.

As to `CC(C)C[C@H]1CN=C(Nc2ccccc2)N1CC(C)C`, the “hERG current change (%, negative = inhibition) at 10uM” value is -3.04%.

As to `Cn1c(CCNC(=O)c2cccs2)nnc1SCC(=O)Nc1nc(-c2ccccc2)cs1`, the “hERG current change (%, negative = inhibition) at 10uM” value is on record as -7.06%.

For the compound `Cc1ccc(NC(=O)c2cn(CCC#N)nc2-c2ccc3c(c2)OCCO3)c([N+](=O)[O-])c1`, the “hERG current change (%, negative = inhibition) at 10uM” value is given as -33.9%.

As to `O=C(c1cc2ccccc2[nH]1)N(Cc1cccnc1)CC1CCCN(C2CCCCC2)C1` (centres unmarked), the “hERG current change (%, negative = inhibition) at 10uM” value is reported as -73.7%.

Regarding `CC(C)(C)n1nnnc1C(c1cccs1)N(Cc1cccnc1)Cc1ccccc1Cl` (centres unmarked), the “hERG current change (%, negative = inhibition) at 10uM” value is on record as -11.4%.

As for `OC(COc1cccc2ccccc12)CN1CCN(c2ccccc2Cl)CC1` (centres unmarked), the “hERG current change (%, negative = inhibition) at 10uM” value is reported as -50.2%.

In the case of `COc1ccc(-c2cc(C(=O)N/N=C(\C)c3cccnc3)c3ccccc3n2)cc1`, the “hERG current change (%, negative = inhibition) at 10uM” value is on record as 8.87%.

As to `CCCCCC(=O)N/N=C(\C)c1ccc(Cl)cc1`, the “hERG current change (%, negative = inhibition) at 10uM” value is listed as 9.87%.
